Inconclusive results are not listed. Values without a mark were called inactive. Active and inactive are the calls of the source. Calls come from the whole dose curve; as a rule, active = well fitted inhibition curve with a large enough effect in the signal ratio in the repeat runs (not every such curve was filed as active); inconclusive = weak or mixed curves, or effect the other way; inactive = flat fitted curve, though single readings scatter; the % refers to the signal ratio.
Test: cAMP Responsive Elements (CRE) small molecule antagonists, cell-based qHTS assay (AID 1963591)
Conditions: CRE-bla HEK293T, beta-lactamase FRET ratio; series mostly up to 92.4 µM; activity change, negative = inhibition: at the top concentration
From the text: U.S. Tox21 Program National Center for Advancing Translational Sciences [NCATS] Division of Preclinical Innovation [DPI] U.S. Environmental Protection Agency [EPA] National Institutes of Environmental Health Sciences [NIEHS] National Toxicology Program [NTP] U.S. Food and Drug Administration [FDA] Tox21 Assay Overview: CREB (cyclic-AMP Responsive Element Binding Protein) is a cellular transcription factor. It binds to certain DNA sequences called cAMP Responsive Elements (CRE) and regulates the transcription of the genes. […] This cell line can be used to find agonists/antagonists of the cyclic AMP signaling pathway. The activation of the report gene under culture conditions can be detected by fluorescence intensity. This cell line has been used to screen the Tox21 10K compound library to […].
Tox21 Assay Protocol Summary: CRE-bla Hek 293T cells were suspended in assay medium (DMEM containing 10% dialyzed FBS, 0.1 mM NEAA, 1 mM sodium pyruvate and 25 mM HEPES) and dispensed at 2,000 cells/4 uL /well into 1536-well black wall/clear bottom plates using a Multidrop Combi (ThermoFisher Scientific, Waltham, MA) dispenser. After the assay plates were incubated at 37 C/5% CO2 for 18 hrs, 23 nL of compounds dissolved in DMSO, positive controls or DMSO only was transferred to the assay plate by a pintool workstation (Kalypsys, San Diego, CA), followed by addition of 1 […] uL of 1.25uM NKH477 (0.25 uM as final concentration) in assay medium using a Flying Reagent Dispenser (Aurora Discovery, San Diego, CA). The plates were incubated at 37 C and 5% CO2 for 3 hrs. Then 1 uL of LiveBLAzer B/G FRET substrate (Invitrogen, Carlsbad, CA) was added to each well using Bioraptr Flying Reagent Dispenser (FRD, Aurora Discovery, San Diego, CA). The plates were incubated at room temperature for 2 h.
For `CNC(=O)O/N=C(/CSC)C(C)(C)C`, the “activity change, negative = inhibition” value was 2.81%.
Work on `CC1=C(C(=O)O)N2C(=O)[C@@H](N)[C@H]2SC1` yielded an activity change, negative = inhibition of -4.67% [at 18.9 µM].
With `ClCc1cccc(Cl)c1` the “activity change, negative = inhibition” value was -4.74% [at 42.4 µM].
With `Cc1cc(C)cc(OP(=O)(Oc2cc(C)cc(C)c2)Oc2cc(C)cc(C)c2)c1` the “activity change, negative = inhibition” value was 0.824%.
In the case of `CC(C)[C@@H](C(=O)O[C@@H](C#N)c1cccc(Oc2ccccc2)c1)c1ccc(Cl)cc1`, the Potency was “inactive”.
With `CN` the “activity change, negative = inhibition” value was 1.98%.
In the case of `CCOC(C(=O)OCCN(C)C)(c1ccccc1)c1ccccc1`, the “activity change, negative = inhibition” value was 0.305% [at 42.4 µM].
In the case of `CCC(C)Nc1c([N+](=O)[O-])cc(C(C)(C)C)cc1[N+](=O)[O-]` (stereo not given), the “activity change, negative = inhibition” value was -0.759%.
In the case of `BrCBr`, the “activity change, negative = inhibition” value was 0.389%.
With `CCOP(=S)(OCC)Oc1nc(Cl)n(C(C)C)n1` the “activity change, negative = inhibition” value was 9.14%.
In the case of `O=C(CBr)c1ccccc1`, the “activity change, negative = inhibition” value was 4.21%.
With `ClC(Cl)=C(c1ccc(Cl)cc1)c1ccccc1Cl` the “activity change, negative = inhibition” value was 2.86%.
For `O=S1(=O)OCCO1`, the “activity change, negative = inhibition” value was -1.56%.
With `C#CC1(O)CCCCC1` the “activity change, negative = inhibition” value was 3.51%.
In the case of `Nc1ccc2c(c1)Cc1ccccc1-2`, the “activity change, negative = inhibition” value was 4.68%.
With `CCS(=O)(=O)c1cccnc1S(=O)(=O)NC(=O)Nc1nc(OC)cc(OC)n1` the “activity change, negative = inhibition” value was 9.07%.
For `CCCSC(=O)N(CCC)CCC`, the “activity change, negative = inhibition” value was 0.55%.
With `S=C(SSC(=S)N1CCCCC1)N1CCCCC1` the Potency was 1.68 µM (active).
For `O=S(=O)(C(Cl)(Cl)Cl)C(Cl)(Cl)Cl`, the “activity change, negative = inhibition” value was -53.2%.
For `N#Cc1ccc(N(CC(N)=O)CC(F)(F)F)cc1C(F)(F)F`, the “activity change, negative = inhibition” value was 11.1%.
For `CN/C(=N\[N+](=O)[O-])NCC1CCOC1` (stereo not given), the “activity change, negative = inhibition” value was -9.03%.
In the case of `CC(C)(COCC1CO1)COCC1CO1` (stereo not given), the “activity change, negative = inhibition” value was 2.33%.
In the case of `CC(O)(CS(=O)(=O)c1ccc(F)cc1)C(=O)Nc1ccc(C#N)c(C(F)(F)F)c1` (stereo not given), the “activity change, negative = inhibition” value was -1.09% [at 42.4 µM].
For `CCC1(c2cccc(O)c2)CCCCN(C)C1` (stereo not given), the “activity change, negative = inhibition” value was -3.36% [at 42.4 µM].
With `Cc1ccc(S(=O)(=O)N[C@@H](CCCCN)C(=O)CCl)cc1` the “activity change, negative = inhibition” value was 8.06% [at 42.4 µM].
In the case of `CCC1(CC)C(=O)N=C(O)NC1=O`, the “activity change, negative = inhibition” value was 0.535%.
In the case of `C[N+]1(CCF)[C@@H]2CC[C@H]1CC(OC(=O)C(O)(c1ccccc1)c1ccccc1)C2` (stereo not given in full), the “activity change, negative = inhibition” value was -8.46% [at 42.4 µM].
With `Nc1ccccc1-c1ccccc1` the “activity change, negative = inhibition” value was -0.595%.
In the case of `CCCCCCCCP(=O)(O)O`, the “activity change, negative = inhibition” value was 6.66%.
In the case of `CCCCCCCC(=O)Cl`, the “activity change, negative = inhibition” value was 0.304%.
For `O=[N+]([O-])c1cc(Cl)c(Cl)cc1Cl`, the “activity change, negative = inhibition” value was 1.68%.
In the case of `COc1c2c(cc3c1OCO3)CCN(C)C2`, the “activity change, negative = inhibition” value was 2.43% [at 42.4 µM].
With `N#CNC#N` the “activity change, negative = inhibition” value was -0.566%.
In the case of `CCOP(=O)(OCC)Oc1cc(C)nc(C(C)C)n1`, the “activity change, negative = inhibition” value was 1.02%.
For `Nc1ccc([N+](=O)[O-])cc1Cl`, the “activity change, negative = inhibition” value was 2.24%.
For `CCOP(=S)(OCC)SCS(=O)(=O)CC`, the “activity change, negative = inhibition” value was 13.8%.
With `CCC(Cl)CCl` (stereo not given) the “activity change, negative = inhibition” value was -8.56%.
In the case of `Oc1ccc(I)cc1`, the “activity change, negative = inhibition” value was -18.6%.
For `CSSC`, the “activity change, negative = inhibition” value was -10.1%.
For `CCC1(CC)C(=O)NC(=O)NC1=O`, the “activity change, negative = inhibition” value was 2.37% [at 42.4 µM].

Reference: PubChem BioAssay (Tox21)
% is set by controls: 0 for no effect and ±100 for the full control effect; potency is the fitted concentration of half-maximal effect.
